The campaign covered roughly 310,000 compounds. About 14,000 (4.5%) showed an effect of 50% or more. Effects have a minus sign here. Many of the other results were omitted from the sample, so strong results are more common in it than they were.
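Also: peak tail current of the secondary pulse compared with the same well before compound.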

Sequence of human ether-à-go-go-related gene (hERG) potassium channel (Q12809 whole entry, looked up): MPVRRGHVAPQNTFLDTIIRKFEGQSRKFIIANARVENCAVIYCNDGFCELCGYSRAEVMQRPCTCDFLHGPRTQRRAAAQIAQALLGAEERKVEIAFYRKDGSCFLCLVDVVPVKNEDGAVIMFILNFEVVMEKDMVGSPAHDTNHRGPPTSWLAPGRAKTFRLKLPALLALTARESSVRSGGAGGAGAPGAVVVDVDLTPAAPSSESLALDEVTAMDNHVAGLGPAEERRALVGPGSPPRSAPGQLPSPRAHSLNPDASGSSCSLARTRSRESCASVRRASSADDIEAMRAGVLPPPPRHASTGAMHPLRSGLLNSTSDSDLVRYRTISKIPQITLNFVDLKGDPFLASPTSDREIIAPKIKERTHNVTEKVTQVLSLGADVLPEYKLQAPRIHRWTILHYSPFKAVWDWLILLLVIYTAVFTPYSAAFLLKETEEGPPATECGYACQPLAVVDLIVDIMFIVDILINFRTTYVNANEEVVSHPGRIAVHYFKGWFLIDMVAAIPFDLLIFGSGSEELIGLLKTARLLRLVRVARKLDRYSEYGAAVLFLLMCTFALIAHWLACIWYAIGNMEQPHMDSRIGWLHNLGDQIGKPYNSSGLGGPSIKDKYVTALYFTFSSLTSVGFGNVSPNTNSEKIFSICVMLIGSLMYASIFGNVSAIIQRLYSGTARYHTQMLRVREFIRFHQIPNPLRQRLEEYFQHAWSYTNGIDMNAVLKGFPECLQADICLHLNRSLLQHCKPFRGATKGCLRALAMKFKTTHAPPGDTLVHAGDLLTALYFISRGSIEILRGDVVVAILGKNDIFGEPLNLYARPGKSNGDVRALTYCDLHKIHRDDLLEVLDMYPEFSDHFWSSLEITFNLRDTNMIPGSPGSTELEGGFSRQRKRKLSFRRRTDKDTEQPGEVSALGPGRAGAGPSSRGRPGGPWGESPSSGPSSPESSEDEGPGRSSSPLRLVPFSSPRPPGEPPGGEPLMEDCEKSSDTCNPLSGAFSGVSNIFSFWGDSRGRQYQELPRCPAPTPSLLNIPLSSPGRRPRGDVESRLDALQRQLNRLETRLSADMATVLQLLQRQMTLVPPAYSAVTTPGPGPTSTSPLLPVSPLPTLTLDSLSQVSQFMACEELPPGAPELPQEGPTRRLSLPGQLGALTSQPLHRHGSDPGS

The test addresses human ether-à-go-go-related gene (hERG) potassium channel (human, UniProt Q12809). Put plainly: primary screen, population patch clamp on CHO cells stably expressing hERG; higher = less effect of the substance.
In the case of `Clc1ccc(Nc2ccc(-n3ccnc3)nn2)cc1Cl`, the “hERG current change (%, negative = inhibition) at 10uM” value is reported as -9.9%.

As for `CCN(c1ccccc1)S(=O)(=O)c1ccc(C(=O)NCCc2ccc(S(N)(=O)=O)cc2)cc1`, the “hERG current change (%, negative = inhibition) at 10uM” value amounted to 5.49%.

For `Cc1ccc(-c2cc(C(F)(F)F)n3nc(C(=O)N4CCN5CCCC5C4)cc3n2)cc1` (centres unmarked), the “hERG current change (%, negative = inhibition) at 10uM” value was -48.3%.

As for `CN(C)S(=O)(=O)Nc1cc(Cl)cc(Cl)c1`, the “hERG current change (%, negative = inhibition) at 10uM” value is given as -0.782%.

For `CCCn1c2c(c(=N)c3c1CCC3)CCC2.I`, the “hERG current change (%, negative = inhibition) at 10uM” value is 7.05%.

In the case of `CCCCCC1CC(CC(=O)NC(=S)Nc2ccc([N+](=O)[O-])cc2)C(=O)O1` (centres unmarked), the “hERG current change (%, negative = inhibition) at 10uM” value was determined as -0.0907%.

As for `COC(=O)c1nn(-c2ccc(F)cc2)ccc1=O`, the “hERG current change (%, negative = inhibition) at 10uM” value was 8.12%.

In the case of `COc1ccc(NC(=O)NCc2ccc3c(c2)OCO3)c(OC)c1`, the “hERG current change (%, negative = inhibition) at 10uM” value is given as 11.5%.

As to `O=c1c2ccccc2nc(Cc2ccccc2)n1-c1ccc(O)cc1`, the “hERG current change (%, negative = inhibition) at 10uM” value was -23.9%.

Regarding `COc1cc2nc(N(CCN(C)C)C(=O)c3ccc(S(=O)(=O)N(C)CC4CCCO4)cc3)sc2cc1OC.Cl` (centres unmarked), the “hERG current change (%, negative = inhibition) at 10uM” value was -9.01%.

In the case of `CCC(C)(C)c1ccc(OCCCC[n+]2cccc(C)c2C)c(C(C)(C)CC)c1.[Br-]`, the “hERG current change (%, negative = inhibition) at 10uM” value is recorded as -75.8%.

Regarding `Cc1cc(C)n2nc(C(=O)OCCOc3cccc(Br)c3)nc2n1`, the “hERG current change (%, negative = inhibition) at 10uM” value is reported as -21.6%.

Consider `Cc1noc(C(=O)N2CCN(c3ccccc3)CC2)c1Cl`, for which the “hERG current change (%, negative = inhibition) at 10uM” value is on record as 6.13%.

In the case of `O=C(NC1CC(=O)N(c2ccccc2)C1)C(=O)c1c[nH]c2ccccc12` (centres unmarked), the “hERG current change (%, negative = inhibition) at 10uM” value is reported as -11.1%.

Take `COc1cc(NC(=O)COc2cccc3c2OC(C)(C)C3)cc(OC)c1OC`: the “hERG current change (%, negative = inhibition) at 10uM” value is given as -6.09%.

As for `Cc1ccc(NC(=O)CN2CCN(CCN=CC3=C(O)CC(c4ccc(C)cc4)CC3=O)CC2)cc1` (centres unmarked), the “hERG current change (%, negative = inhibition) at 10uM” value was -45.3%.

On to `O=c1c2ccccc2nnn1COc1ccc(Cl)cc1Br`, for which the “hERG current change (%, negative = inhibition) at 10uM” value is 22.2%.

On to `CC(C)(C)c1ccc(C(=O)/C=C2\NC(=O)CS2)cc1`, for which the “hERG current change (%, negative = inhibition) at 10uM” value is listed as -9.16%.

As for `CCOc1ccc(Br)cc1C(=O)N/N=C/c1ccccn1`, the “hERG current change (%, negative = inhibition) at 10uM” value came to -40.8%.

As for `Cc1ccccc1Nc1nc(N)nc(CSc2ccccc2)n1`, the “hERG current change (%, negative = inhibition) at 10uM” value amounted to -21%.

`CC1CCN(CCCn2c(SCC(=O)Nc3ccccc3Cl)nc3ccccc3c2=O)CC1`: the “hERG current change (%, negative = inhibition) at 10uM” value is listed as -70.8%.

As to `N=C1C(c2nc3ccccc3[nH]2)=C(O)CN1NC(=O)c1c[nH]c2ccccc12`, the “hERG current change (%, negative = inhibition) at 10uM” value was 17%.

In the case of `CCCNCc1cc(OC)c(OCC(=O)NCCc2ccccc2)cc1Br`, the “hERG current change (%, negative = inhibition) at 10uM” value is listed as -38.1%.

For the molecule `CC(=O)/C=C(\C)N=Nc1c(O)[nH]c2ccccc12`, the “hERG current change (%, negative = inhibition) at 10uM” value is 5.48%.

In the case of `CCCCn1c(=O)[nH]c(=O)c2c1nc(-c1ccc(OCC)cc1)n2CC`, the “hERG current change (%, negative = inhibition) at 10uM” value is on record as 1.27%.

Regarding `CCCc1cc(=O)oc2c(C)c(OCC(=O)Nc3cccnc3)ccc12`, the “hERG current change (%, negative = inhibition) at 10uM” value is -63.6%.

`COc1ccc(C2=NOC3(CC(=O)N(c4ccc(F)cc4)C3=O)C2)cc1` (centres unmarked): the “hERG current change (%, negative = inhibition) at 10uM” value amounted to 15.5%.

As to `CCCCNC(=O)Nc1nnc(SCC(=O)OCC)s1`, the “hERG current change (%, negative = inhibition) at 10uM” value is -91.2%.

With `Cc1cc(C)cc(C(=O)Nc2cccc(NC(=O)c3ccco3)c2)c1`, the “hERG current change (%, negative = inhibition) at 10uM” value was -14.2%.

For the molecule `CCOC(=O)C1(CCOc2ccccc2)CCN(C2Cc3ccccc3C2)CC1`, the “hERG current change (%, negative = inhibition) at 10uM” value was -53.4%.

As to `CCN1CCC(O)(c2ccccc2)C(C(=O)c2ccccc2)C1` (centres unmarked), the “hERG current change (%, negative = inhibition) at 10uM” value stood at -7.58%.

Turning to `CN(C)CCCn1c(SCC(=O)N2c3ccccc3Sc3ccccc32)nc2ccccc2c1=O`, the “hERG current change (%, negative = inhibition) at 10uM” value is -39.5%.

Consider `COc1cccc(NC(=O)CN2C(=O)COc3ccc(S(=O)(=O)N4CCOCC4)cc32)c1`, for which the “hERG current change (%, negative = inhibition) at 10uM” value is 15.6%.

Take `COc1ccc(CN2CCN(Cc3cc4ccccc4o3)CC2CCO)c(F)c1` (centres unmarked): the “hERG current change (%, negative = inhibition) at 10uM” value was -60.9%.

As to `CCc1cccc(C)c1NC(=O)COC(=O)Cc1ccsc1`, the “hERG current change (%, negative = inhibition) at 10uM” value is on record as 10.4%.

Regarding `COc1ccccc1N1CCN(C(=O)c2ccc(-c3nc4ccccc4s3)o2)CC1`, the “hERG current change (%, negative = inhibition) at 10uM” value was -3.16%.

On to `COC(=O)c1cccc(NC(=O)CN2CCN(Cc3ccccc3)CC2)c1`, for which the “hERG current change (%, negative = inhibition) at 10uM” value is recorded as -16%.

On to `O=[N+]([O-])c1ccc(-c2ccc(S(=O)(=O)N3CCOCC3)cc2)cc1`, for which the “hERG current change (%, negative = inhibition) at 10uM” value is -29.8%.

Turning to `CCc1cc(=O)oc2cc(OCC(=O)N3C[C@H]4C[C@@H](C3)c3cccc(=O)n3C4)ccc12`, the “hERG current change (%, negative = inhibition) at 10uM” value is on record as 8.87%.

In the case of `O=C(C1CCCC1)N1CCC(CO)(Cc2ccccc2Cl)CC1`, the “hERG current change (%, negative = inhibition) at 10uM” value is -44.3%.

`CS(=O)(=O)c1ccc(-c2cc(Br)sc2-c2ccc(F)cc2)cc1`: the “hERG current change (%, negative = inhibition) at 10uM” value is recorded as 16.4%.

Turning to `O=C(COC(=O)c1ccc(S(=O)(=O)NCc2ccco2)cc1)NC1CCCCC1`, the “hERG current change (%, negative = inhibition) at 10uM” value was -1.72%.

As to `COc1ccc(-c2cc(=O)oc3c(C)c(OC(C)C(=O)Nc4ccc(CN5CCOCC5)cc4)ccc23)cc1` (centres unmarked), the “hERG current change (%, negative = inhibition) at 10uM” value was found to be -5.78%.

Consider `CCOc1ccc(C(=O)OCc2nnc(-c3cccs3)o2)cc1OC`, for which the “hERG current change (%, negative = inhibition) at 10uM” value is recorded as -54.9%.

Take `Cc1coc2c(C)c3oc(=O)c(CCC(=O)NCCN4CCOCC4)c(C)c3cc12`: the “hERG current change (%, negative = inhibition) at 10uM” value is -24.6%.

In the case of `O=C(NCCc1ccccc1)C1CCN(C2CCN(Cc3ccc(CO)o3)CC2)CC1`, the “hERG current change (%, negative = inhibition) at 10uM” value came to 18.2%.

As to `COc1ccc(C(c2nnnn2Cc2cccs2)N2CCN(c3ccc(F)cc3)CC2)cc1OC` (centres unmarked), the “hERG current change (%, negative = inhibition) at 10uM” value is -69.4%.

Regarding `O=S(=O)(Nc1nc2ccccc2nc1NCC1CCCO1)c1ccccc1` (centres unmarked), the “hERG current change (%, negative = inhibition) at 10uM” value is on record as 2.43%.

As to `O=C(CSc1nnc(-c2cccnc2)o1)NNC(=O)c1ccc(Br)cc1`, the “hERG current change (%, negative = inhibition) at 10uM” value came to 2.19%.

Regarding `Cc1cc(-c2ccccc2)cc(-c2ccccc2)[n+]1CCc1ccccc1.[O-][Cl+3]([O-])([O-])[O-]`, the “hERG current change (%, negative = inhibition) at 10uM” value is -76.5%.

For `COc1ccc(Cc2nnc(NC(=O)Nc3ccc(C)cc3)s2)cc1OC`, the “hERG current change (%, negative = inhibition) at 10uM” value came out at 10.2%.

With `Cc1ccc2nc(C(C)O)[nH]c2c1` (centres unmarked), the “hERG current change (%, negative = inhibition) at 10uM” value is reported as 17.3%.

For the molecule `O=S(=O)(c1cccs1)N1CCC(CO)(Cc2ccc(Cl)cc2)CC1`, the “hERG current change (%, negative = inhibition) at 10uM” value is -7.74%.

(Values after publication PMC4336329 (PLoS ONE, 2015).)
